Assay results from PubChem BioAssay (NCI).
The panel holds about 83,000 compounds, 20% with a hit somewhere; the sample as a whole holds those more often.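 Method: cells in 96-well plates; compound added at one concentration; 48 h incubation; percent growth measured; values under 10 scored active.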 A number with no mark means an inactive call. The source made the active and inactive calls.

Test system: SF-268 CNS
Test: NCI-60 one-dose screen, 48 h (100 = growth as untreated, 0 = no growth, -100 = all killed)
Conditions: 10 µM unless noted

| SMILES | growth |
| --- | --- |
| CC(=O)Oc1ccccc1C(=O)N=C1[Se]CCCN1C(=O)c1ccccc1OC(C)=O | -14.1% (active) |
| O=C1NC(=O)C(Cn2cnc3ccccc32)N1 (centres undefined) | 100% |
| O=C1CCC(C(=O)NCCNCCNC(=O)C2CCC(=O)N2)N1 (centres undefined) | 100% |
| COc1cccc(-c2nc(-c3ccc(NC(=O)c4ccccc4)cc3)[nH]c2-c2ccnc(Br)c2)c1 | 51.4% |
| Nc1cc2c(cc1Br)-c1cc(Cl)ccc1C2=O | 90.6% |
| COc1cc2cc(Oc3ccc(NC(=O)Nc4cc(C(F)(F)F)cc(C(F)(F)F)c4)cc3)c(C)nc2cc1OCCN1CCOCC1 | 27.8% |
| CCCCOc1nc2ccc(OC)cc2cc1-c1cc(-c2ccc(Cl)cc2)nc(-c2ccc(Cl)cc2)c1 | 99.8% |
| COc1ccc(N2C(=O)C(Oc3ccccc3)C2c2ccc(C)cc2)cc1 (centres undefined) | 102% |
| CC(C)c1cc(C(C)C)c(S(=O)(=O)Oc2ccc(NC(=O)c3ccc(Cl)cc3)cc2)c(C(C)C)c1 | 50.6% |
| COc1cc(C2CC(c3cccc(Br)c3)=NN2C(C)=O)cc(OC)c1OC (centres undefined) | 55.3% |
| Brc1ccc2[nH]cc(-c3nc(-c4c[nH]c5ccncc45)cs3)c2c1 | -65.7% (active) |
| O=C(N/N=C/c1c(Cl)cccc1Cl)c1ccc(C(F)(F)F)nc1Nc1cccc(C(F)(F)F)c1 | -2.71% (active) |
| Cc1[nH]c(C(=O)Nc2ccc(C(=O)N3CCNCC3)cc2OC(C)C)c(Cl)c1Cl | 74.4% |
| O=c1c2cc(F)cc(Cl)c2sc2c(NCCCNCCO)nc3ccccc3c12 | 67.1% |
| Cc1[nH]c(C(=O)Nc2ccc(C(=O)NCCN)cc2OC(C)C)c(Cl)c1Cl | 68.1% |
| O=C(S)CNC(=O)c1ccccc1 | 86.5% |
| COc1cccc(OC)c1C(=O)N[C@@H]1C(=O)N2[C@@H]1SC(C)(C)[C@@H]2C(=O)O | 109% |
| CCCCn1c(-c2ccc(C(=O)O/N=C(\N)c3ccc(OC)cc3)cc2)nc(-c2ccccc2)c1-c1ccccc1 | 9.12% (active) |
| CCCCCCN(CCCCCC)c1ccc(/C=C2/SC(=O)NC2=O)c(C)c1 | 89.5% |

| SMILES | growth |
| --- | --- |
| COc1cc(C(=O)N2N=C(c3ccc(S(C)(=O)=O)cc3)CC2c2ccco2)cc(OC)c1OC (centres undefined) | 87.6% |
| COc1ccc(-c2cc(-c3ccc(Cl)cc3)c(C#N)c(=O)n2CCCCCC(=O)Nc2ccccc2N)cc1 | 75.9% |
| COc1cccc(-c2nn(-c3ccccc3)cc2-c2ccnc(N3CCOCC3)c2)c1 | 88.8% |
| COc1cc(CNS(=O)(=O)c2ccc(C)cc2)ccc1OCc1cn(-c2ccccc2)nn1 | 98.2% |
| O=C(CCOCCNC(=O)COc1ccc2c(c1)OCC(c1ccc(F)cc1)C2=O)NCCCC(O)(P(=O)(O)O)P(=O)(O)O (centres undefined) | 98.6% |
| COc1ccc(C(=O)n2nc(-c3ccccc3)nc2N)cc1OC | 95.4% |
| Cc1cc(C)c(-c2c(N)cc(Br)cc2Br)c(N)c1 | 76.1% |
| [O-][n+]1c2ccccc2[n+]([O-])c2c3ccccc3[nH]c21 | 109% |
| Cc1c(C(=O)/C=C/Nc2c(Cl)cc(S(N)(=O)=O)cc2Cl)sc2nc3ccccc3n12 | 95.4% |
| Cc1ccc(C(C)C)cc1C(=O)C[n+]1ccccc1 | 98.8% |
| COc1ccc2c(c1)/C(=C/c1sc(=S)n(Cc3ccco3)c1O)C=N2 | 52.8% |
| Cc1cc2[nH]c(=O)c3c4ncccc4cn3c2cc1C | 41.7% |
| Cc1nc2ccccc2c(/C=C/c2ccccc2)c1C(=O)/C=C/c1ccc(C(F)(F)F)cc1 | -6.77% (active) |
| CN1CCN(CC(=O)N2c3cccc4cccc(c34)N(C(=O)CN3CCN(C)CC3)C2c2cn(-c3ccccc3)nc2-c2cccc([N+](=O)[O-])c2)CC1 | 7.89% (active) |
| Cc1ccc(S(=O)(=O)N/N=C/C2(c3ccccc3)CC2)cc1 | 111% |
| COc1cc(Nc2cn[nH]c2-c2ccc(Cl)cc2)cc(OC)c1OC | 77% |
| CNC(=O)c1cc(-n2ccc3cc(NC(=O)c4ccc(N5CCOCC5)c(C(F)(F)F)c4)ccc32)ccn1 | 88.3% |
| CN1CCN(c2ccc(-c3cc4c(Nc5ccc(F)c(Cl)c5)ncnn4c3)cc2)CC1 | 69.2% |

Test system: SF-295 CNS
Test: as above
Conditions: 10 µM unless noted

| SMILES | growth |
| --- | --- |
| CC(=O)Oc1ccccc1C(=O)N=C1[Se]CCCN1C(=O)c1ccccc1OC(C)=O | 17.5% |
| O=C1NC(=O)C(Cn2cnc3ccccc32)N1 (centres undefined) | 104% |
| O=C1CCC(C(=O)NCCNCCNC(=O)C2CCC(=O)N2)N1 (centres undefined) | 100% |
| COc1cccc(-c2nc(-c3ccc(NC(=O)c4ccccc4)cc3)[nH]c2-c2ccnc(Br)c2)c1 | -62.5% (active) |
| Nc1cc2c(cc1Br)-c1cc(Cl)ccc1C2=O | 106% |
| COc1cc2cc(Oc3ccc(NC(=O)Nc4cc(C(F)(F)F)cc(C(F)(F)F)c4)cc3)c(C)nc2cc1OCCN1CCOCC1 | 7.59% (active) |
| CCCCOc1nc2ccc(OC)cc2cc1-c1cc(-c2ccc(Cl)cc2)nc(-c2ccc(Cl)cc2)c1 | 98.1% |
| COc1ccc(N2C(=O)C(Oc3ccccc3)C2c2ccc(C)cc2)cc1 (centres undefined) | 89.6% |
| CC(C)c1cc(C(C)C)c(S(=O)(=O)Oc2ccc(NC(=O)c3ccc(Cl)cc3)cc2)c(C(C)C)c1 | 11.4% |
| COc1cc(C2CC(c3cccc(Br)c3)=NN2C(C)=O)cc(OC)c1OC (centres undefined) | 0.219% (active) |
| Brc1ccc2[nH]cc(-c3nc(-c4c[nH]c5ccncc45)cs3)c2c1 | -84.8% (active) |
| O=C(N/N=C/c1c(Cl)cccc1Cl)c1ccc(C(F)(F)F)nc1Nc1cccc(C(F)(F)F)c1 | 13.7% |
| Cc1[nH]c(C(=O)Nc2ccc(C(=O)N3CCNCC3)cc2OC(C)C)c(Cl)c1Cl | 107% |
| O=c1c2cc(F)cc(Cl)c2sc2c(NCCCNCCO)nc3ccccc3c12 | 104% |
| Cc1[nH]c(C(=O)Nc2ccc(C(=O)NCCN)cc2OC(C)C)c(Cl)c1Cl | 89.7% |
| O=C(S)CNC(=O)c1ccccc1 | 111% |
| COc1cccc(OC)c1C(=O)N[C@@H]1C(=O)N2[C@@H]1SC(C)(C)[C@@H]2C(=O)O | 105% |
| CCCCn1c(-c2ccc(C(=O)O/N=C(\N)c3ccc(OC)cc3)cc2)nc(-c2ccccc2)c1-c1ccccc1 | -40.8% (active) |
| CCCCCCN(CCCCCC)c1ccc(/C=C2/SC(=O)NC2=O)c(C)c1 | 65.6% |

| SMILES | growth |
| --- | --- |
| COc1cc(C(=O)N2N=C(c3ccc(S(C)(=O)=O)cc3)CC2c2ccco2)cc(OC)c1OC (centres undefined) | 42.9% |
| COc1ccc(-c2cc(-c3ccc(Cl)cc3)c(C#N)c(=O)n2CCCCCC(=O)Nc2ccccc2N)cc1 | -19.5% (active) |
| COc1cccc(-c2nn(-c3ccccc3)cc2-c2ccnc(N3CCOCC3)c2)c1 | 82.8% |
| COc1cc(CNS(=O)(=O)c2ccc(C)cc2)ccc1OCc1cn(-c2ccccc2)nn1 | 93.5% |
| O=C(CCOCCNC(=O)COc1ccc2c(c1)OCC(c1ccc(F)cc1)C2=O)NCCCC(O)(P(=O)(O)O)P(=O)(O)O (centres undefined) | 102% |
| COc1ccc(C(=O)n2nc(-c3ccccc3)nc2N)cc1OC | 103% |
| Cc1cc(C)c(-c2c(N)cc(Br)cc2Br)c(N)c1 | 36.7% |
| [O-][n+]1c2ccccc2[n+]([O-])c2c3ccccc3[nH]c21 | 69.7% |
| Cc1c(C(=O)/C=C/Nc2c(Cl)cc(S(N)(=O)=O)cc2Cl)sc2nc3ccccc3n12 | 101% |
| Cc1ccc(C(C)C)cc1C(=O)C[n+]1ccccc1 | 93.5% |
| COc1ccc2c(c1)/C(=C/c1sc(=S)n(Cc3ccco3)c1O)C=N2 | 27.8% |
| Cc1cc2[nH]c(=O)c3c4ncccc4cn3c2cc1C | -14.7% (active) |
| Cc1nc2ccccc2c(/C=C/c2ccccc2)c1C(=O)/C=C/c1ccc(C(F)(F)F)cc1 | -74.2% (active) |
| CN1CCN(CC(=O)N2c3cccc4cccc(c34)N(C(=O)CN3CCN(C)CC3)C2c2cn(-c3ccccc3)nc2-c2cccc([N+](=O)[O-])c2)CC1 | -67.1% (active) |
| Cc1ccc(S(=O)(=O)N/N=C/C2(c3ccccc3)CC2)cc1 | 94.7% |
| COc1cc(Nc2cn[nH]c2-c2ccc(Cl)cc2)cc(OC)c1OC | 66.4% |
| CNC(=O)c1cc(-n2ccc3cc(NC(=O)c4ccc(N5CCOCC5)c(C(F)(F)F)c4)ccc32)ccn1 | -3.1% (active) |
| CN1CCN(c2ccc(-c3cc4c(Nc5ccc(F)c(Cl)c5)ncnn4c3)cc2)CC1 | 84.8% |
